HT1080 IDH1KD tx: toxicity to HT-1080 IDH1 knockdown cells (counter line); HT-1080 IDH1 knockdown viability, ATP luminescence, 48 h; Potency, µM (highest dose often 46.1 µM), without a hit: at the highest dose activity, negative = toxicity, usual class: cytotoxic; hit rate 2% among 360,000; AID 686971;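 note: 0% = DMSO wells and -100% = cell-free medium wells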
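Using the IDH1-knockdown HT-1080 line run in the same batch and compound series as the NT line, viability after 48 h at 37 °C was determined by CellTiter-Glo luminescence and expressed as % activity.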
KB-3-1 tox: KB-3-1 parental cell cytotoxicity | KB-3-1 viability, CellTiter-Glo ATP luminescence, 72 h | hit rate 1.4% among 400,000 | AID 1347075 | Potency, µM (top dose mostly 46.1 µM), most hits filed as cytotoxic; note: nearly all actives have a fitted effect of over 60% in size
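Luminescent ATP read-out (CellTiter-Glo) measures survival of drug-naive KB-3-1 cells after 72 h compound exposure at 37 °C. Titration series was screened from lowest to highest concentration, with DMSO vehicle plates as background controls.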
HT1080NT lethal: kills 2HG-producing HT-1080-NT fibrosarcoma cells. HT-1080-NT fibrosarcoma viability, CellTiter-Glo ATP luminescence, 48 h. Potency, µM (top dose mostly 46.1 µM), without a hit: at the top dose activity, negative = less viability, usual class: cytotoxic. hit rate 1.6% among 360,000;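 note: NT is the 2HG producing partner of a matched IDH1 knockdown line; 0% = DMSO-treated cells and -100% = media-only wells without cells; nearly all actives have a fitted effect of over 55% in size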
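Viability of the 2HG-overproducing fibrosarcoma line after 48 hours of compound exposure at 37 degrees C was determined by luminescence with CellTiter-Glo, and concentration-effect curves were then fitted and categorized.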
DT40 TDP1 CPT: DT40-hTDP1 cell growth loss with CPT | Potency, µM (series often up to 46.2 µM), for the others: at the highest dose activity change, negative = growth inhibition, actives largely listed as inhibitors | chicken DT40 Tdp1-/-;hTDP1 cells + 20 nM CPT, ATP luminescence, 48 h | hit rate 12% among 420,000 | AID 686979; note: nearly all actives have a fitted effect of over 55% in size
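Cell growth measured by CellTiter-Glo luminescence after a minimum 48 h, 37 C compound exposure with 20 nM CPT in Tdp1-knockout DT40 cells stably expressing hTDP1, seeded 400/well; qHTS titration format.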
KB-V1 cytotox: KB-V1 MDR subline cytotoxicity | Potency, µM (titrated, usually from 46.1 µM), actives largely listed as cytotoxic | AID 1347076 | hit rate 3.4% among 400,000 | KB-V1 MDR cells viability, CellTiter-Glo, 72 h; note: nearly all actives have a fitted effect of over 60% in size
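Cells of the MDR subline KB-V1 are plated, dosed with compound at multiple concentrations, and incubated 72 h at 37 degrees C; CellTiter-Glo is then added and luminescence read after 10 min.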
DT40 TDP1 no CPT: qHTS for Inhibitors of human tyrosyl-DNA phosphodiesterase 1 (TDP1): qHTS in cells in absence of CPT | DT40 Tdp1-/- hTDP1 cells, no CPT, ATP luminescence, 48 h | Potency, µM (highest dose often 46.2 µM), for the others: top-dose activity change, negative = growth inhibition, hits mostly inhibitors | hit rate 15% among 420,000 | AID 686978, 2013; note: nearly all actives have a fitted effect of over 55% in size
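Camptothecin absent (DMSO only). Human TDP1-complemented DT40 knockout cells, 400 cells/well, 37 °C for minimum 48 hr; ATP measured via CellTiter-Glo, 30 min dark incubation, luminescence.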
* hit, by the source's call; i = inactive; ? = inconclusive; . = no result given; ! = a repeat was not active. The list is not random: actives were taken first. Their share in the collection is about 19%. Calls come from the whole dose curve; as a rule, active = well fitted curve in the direction sought with a large enough effect; inconclusive = small, poorly fitted or top-dose-only effect, or another doubt; inactive = no such curve, though single readings can be large; an effect the other way counts as inactive or inconclusive. Unless noted, % is set by controls: 0 for no effect and ±100 for the full control effect; potency is the fitted concentration of half-maximal effect.

SMILES	HT1080 IDH1KD tx	KB-3-1 tox	HT1080NT lethal	DT40 TDP1 CPT	KB-V1 cytotox	DT40 TDP1 no CPT
Cc1ccc(-c2c(CN3CCN(c4cc(C)ccc4C)CC3)csc2C)cc1	.	.	.	?	.	16µM*
Cc1c(C(=O)O)cccc1-c1ccc(/C=C2/NC(=O)N(c3ccccc3)C2=O)o1	-3%	i	9%	?	i	?
COC(=O)C1CCCN1S(=O)(=O)c1ccc2ccccc2c1 (stereo unspecified)	-11%	i	-3%	?	i	21µM*
Cc1cc2nc(SCCOC(=O)Nc3ccccc3)nc(C)c2cc1C	10%	i	5%	?	21µM*	?
C/C(=N\NC(=O)c1ccc(N2CCCC2=O)cc1)c1ccccc1	8%	i	12%	-8%	i	-23%
COc1ccc(C)c2sc(N(CCN(C)C)C(=O)/C=C/c3cccs3)nc12	?	?	21µM*	?	?	?
Cc1ccc(S(=O)(=O)N2C3CCCCC3O[C@H]2CC(=O)c2cccs2)cc1 (stereo partly specified)	?	i	-25%	?	?	?
CCN(C[C@H]1N[C@@](Cc2ccccc2)(C(=O)OC)[C@H]2C(=O)N(Cc3ccccc3)C(=O)[C@@H]12)C(=O)NC(C)C	10%	i	7%	?	i	?
COc1ccc(S(=O)(=O)N(C)C[C@H]2Oc3c(NC(=O)C4CCCCC4)cccc3C(=O)N([C@H](C)CO)C[C@@H]2C)cc1	-10%	i	-2%	?	i	23µM*
O=C(COC(=O)c1ccc([N+](=O)[O-])o1)NC1CCCCC1	6%	i	-1%	0.0082µM*	i	0.0082µM*
CCOc1ccccc1NC(=O)C(=O)CC(=O)c1cccc(OC)c1	?	i	?	?	i	?
CCOC(=O)N1CCN(C(=O)c2nn(C)c3c2CSc2ccccc2-3)CC1	5%	i	24%	?	i	16µM*
COc1ccc(-c2cnc(C(O)c3ccccc3)[nH]2)cc1 (stereo unspecified)	12%	i	1%	-19%	i	-5%
O=C(Nc1nc(OCC(F)(F)F)cnc1/C=C\c1ccccc1)c1ccsc1	0%	i	1%	23µM*	i	?
COc1ccc(-c2csc(NC3OC(=O)c4c3ccc(OC)c4OC)n2)cc1OC (stereo unspecified)	2.6µM*	i	2.1µM*	9.2µM*	i	15µM*
CC(=O)N1CCN(C(=O)C(=O)Nc2c3c(nn2-c2ccc(Cl)cc2)CSC3)CC1	.	i	.	-1%	i	-13%
CC(C)(C)NC(=O)/C(=C/c1ccccc1F)NC(=O)c1ccc([N+](=O)[O-])cc1	17%	i	3%	0%	i	?
COCCOc1ccc(C(F)(F)F)cc1NC(=O)COC(=O)Cc1c[nH]c2ccccc12	-4%	i	-2%	-23%	?	2%
Cc1ccccc1Nc1nnc(-c2ccc(C)c(S(=O)(=O)NCC3CCCO3)c2)c2ccccc12 (stereo unspecified)	.	i	.	?	i	13µM*
COCCn1c(=O)c(-c2ccccc2)nc2cnc(N3CCNCC3)nc21	.	.	.	11%	.	-28%
CCC(C)[C@H](NC(=O)NCCCOC(C)C)C(=O)OC (stereo partly specified)	26%	i	24%	0%	i	13%
Nc1nc2n[nH]nc2c(=O)[nH]1	0.12µM*	1.5µM*!	?	7.3µM*	?	7.3µM*
COc1ccccc1CCn1c(=O)c(CCc2ccccc2)nc2cncnc21	.	.	.	2%	.	2%
CC(C)(C(=O)N1CCC1(C)C(=O)NC1Cc2ccccc2C1)c1ccccc1 (stereo unspecified)	-9%	i	8%	16µM*	i	21µM*
N#Cc1ccc(COC(=O)CN2C(=O)NC3(CCCC3)C2=O)cc1	16%	i	0%	-15%	?	-23%
SMILES	HT1080 IDH1KD tx	KB-3-1 tox	HT1080NT lethal	DT40 TDP1 CPT	KB-V1 cytotox	DT40 TDP1 no CPT
c1ccc(N=P(c2nc3ccccc3o2)(N2CCOCC2)N2CCOCC2)cc1	19%	i	9%	?	i	1%
CC(NC(=O)c1ccc(-c2ccccc2)cc1)C(c1ccccc1)N1CCOCC1 (stereo unspecified)	-17%	?	?	?	i	13µM*
Cc1cc(C(=O)CSc2nnnn2C)c(C)n1-c1cccc(F)c1	?	i	-28%	?	?	9.2µM*
OCCC1CN(Cc2cnc(-c3ccccc3)s2)CCN1C1CCCC1 (stereo unspecified)	-7%	i	-3%	7%	?	-4%
COc1cc(S(=O)(=O)N2CCOCC2)ccc1NC(=O)c1cc2c(s1)CCC2	-10%	i	-12%	16µM*	i	26µM*
O=C(NCc1ccc(F)cc1)c1noc2c1CCCC2	-17%	i	-16%	-22%	i	?
CCCOc1ccc(CCC(=O)N/N=C/c2ccncc2)cc1	-7%	i	-6%	26µM*	?	?
COc1cccc2cc(S(=O)(=O)c3ccc(F)c(C)c3)c(=O)oc12	.	i	.	-7%	i	-5%
CSCc1cc(N(C)c2ccccc2)nc(-c2ccccn2)n1	-1%	i	0%	2.9µM*	i	4.6µM*
Cc1ccc(C(=O)Nc2nc3n(n2)C(c2ccccc2)C=C(c2ccccc2)N3)cc1 (stereo unspecified)	.	i	.	?	i	?
CCOC(=O)C1(CC2CCCCO2)CCN(Cc2ccc(OC)cc2F)CC1 (stereo unspecified)	0%	i	?	?	?	21µM*
C[N+]1(C2CCC3CCCC2C3O)CCCC1 (stereo unspecified)	-2%	i	0%	-2%	i	-9%
COC(=O)C1CCCN1S(=O)(=O)c1ccccc1NC(=O)c1cc(OC)c(OC)c(OC)c1 (stereo unspecified)	-2%	i	18%	15µM*	i	-30%
CCc1ccc(NC(=O)CN2C(C(=O)OC)=C(c3ccccc3)c3ccccc3S2(=O)=O)cc1	.	i	.	0%	?	-29%
C[C@H](/C=C/[C@H](C)C(C)(C)O)[C@H]1CC[C@H]2/C(=C/C=C3C[C@@H](O)C[C@H](O)C3)CCC[C@]12C	.	.	.	-27%	.	-15%
CC(=O)C1=C(S(=O)(=O)c2ccc(C)cc2)CS(=O)(=O)C1	?	?	?	3.7µM*	i	4.6µM*
Cc1oc(-c2ccc(Cl)cc2)nc1CS(=O)CC(=O)NCCCN1CC(C)CC(C)C1 (stereo unspecified)	?	i	16µM*	?	i	?

Assay outcomes from PubChem BioAssay.
